Measurements reported in PubChem BioAssay AID1508600 (Functional Genomics Laboratory (NCATS/FGL), 2020).
Among all 53,000 sequences or so, about 3,700 (7%) were called active.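 The calls were made as follows: active = gene knockdowns whose robust z-score for IL-1 alpha signal is at least 2 or at most -2, so actives lie on both sides; inactive = the rest.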 Shown is part of a subset that was picked to be rich in actives.

experiment: Components of the Cytosolic LPS Sensing Pathway: Gene Identification via Genome-wide siRNA Screen; conditions: RAW264.7 macrophages, IL-1a HTRF, actives lie on both sides, screened at 100 nM (by protocol), cells primed 5 h with Pam3CSK4 first;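 also: robust z of the log signal after scaling to non-targeting control siRNA wells of the plate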
Procedure, shortened: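 Read-out: IL-1a HTRF on supernatant, divided by plate negative-control median ×100, log-transformed and converted to robust z-score. Cells were RAW264.7 given 100 nM siRNA, Pam3CSK4-primed 5 hours, then LipidA-transfected 24 hour.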

z-score, active:
GGAAACUUAAGCAAAUUCUTT against Gprc6a 3.11
CCAAUGAUGGAGCUGAAGCTT against Ranbp1 -2.72
GGCGAAAAGACCAGUUAUGTT against Man2c1 2.31
GGAGAUUCAGAAGAUCCUCTT against Isoc2b 2.49
GGUCACAGCAAGUUAAUAATT against Ranbp9 -2.1
GCCAUUUUAGAGCAGAUCCTT against Rundc3a -2.33
GGAAGACAUGAAAUUGUUCTT against Psma3 -2.69
GGAUACCAAGAUUCCAAAUTT against Pik3r4 2.19
GGGUUGUCUUCAUCUACUUTT against Crhr1 3.47
GGAACCUUCUCCAAAGCAATT against Rpgrip1 -2.45
GGAUUGCUGUAAAAUACAATT against Cdkn2aipnl 2.16
GCUGGAAGAUAGUGCUUUUTT against Itpr1 5.23
GGGAAAGAGUUUUACAAACTT against Ttc22 2.74
CGCAGAACGUGAACACCAATT against Smad3 -2.47
GGACAGUUUGAUGAUGCCGTT against Coprs -2.87
GCUUUGACUGGAAUGACGGTT against Pex7 -2.2
CCCAAAGUGCUUUACAAUGTT against Aard 2.1
GGUCUUCUCCGAGUACUUUTT against Ap1m1 4.38
GGUUAGGUUGAUGAAUAAGTT against Eif4ebp2 2.46
CGCAUACUGAUGAUAACUATT against Zfp317 2.12
GGAUAUGCCUCCCUUGAUGTT against Gstt3 -2.4
GGUCAUCCUUUUUCAGUACTT against Lhx6 2.28
GGAAUUCCAAUGUUACCAUTT against Meltf 3.35
GGGUCUUCAGUAUUAACACTT against Yae1d1 2.62
CGCCAAUGUGAUUAAACUATT against Mak 2.01

z-score, inactive:
CCACUAAGGUUUGAAGAAGTT against Nes 1.21
CCUGACGAUCAAAUCACUGTT against Mvb12a 0.0387
GCAACUGAACCUUCUGCUATT against Morn2 -1.7
CCUUUUUGCUGAAUGUGGATT against Aard 0.798
GGAUCCAUUUUGAGGAUUUTT against Vipr1 -0.056
GGGACAGUAGAAGAUGUAGTT against Got2 -0.706
CGAUGAGACCAACAUCUUUTT against Gpr162 0.476
CCGCACCAUUCAGCUUUUUTT against Mmgt2 0.446
CGUAUGGAGUCCAUUACUATT against Frmd4b 0.341
GCUGUUUUAUCUCCAAUGGTT against Araf 1.73
GGCCAAGUUCAACAUUCCATT against Lilrb4a 0.539
CUAUGACACUUGGUUCCAUTT against Nxpe5 1.69
GGAGAAAAAGAGAAGUAUUTT against Skint9 -0.874
GCAUGAGUUAUCAUAAUCATT against Itgb2 1.04
GGAUUUUAAACAAAAGACCTT against Stard13 0.718
GGAAAAUGACACAGGUAUCTT against Entpd2 -0.103
CCAAAUGUAGCGGAACUGATT against Rsu1 0.195
GGCUCCACACGAUUGUUAGTT against Gne -0.0134
GGUGAUGUUCUAACCCUGCTT against Trex1 -0.0124
GGCUUUGCUGAAUGUCUCATT against Nrn1l 0.443
GGAGGAGAAAACAGGAAUUTT against H2-Eb1 -0.03
GGAUGCUUACGGGAGACGATT against Tmem9 -0.595
CCAGUAUGAGAACUACGAUTT against Loxl1 -0.345
GGACAACAGCAAAACAUCUTT against Atoh1 -0.757
GCAAUGGAACCACCUCUGATT against Zic5 1.41
GCAACAAGUCUGGAGACAATT against Pebp1 -0.595
GGAGUGCUUUUAAAUCCCUTT against Rreb1 -1.43
GCAAAGCCCUAUUCCUAAUTT against Vmn2r42 1.21
GGAGAUGGAUAAUUACGAGTT against Ift27 0.344
GGUAUGGAAGACAAAACCUTT against Nlrp1a 0.61
GGCUUCCCGGAGUAACAAUTT against Dlgap1 -0.742
GGAGUGAAGAUCUGAUUGCTT against Aaas -1.63
GGUCUGGUGGAGUUGAGAATT against Ccdc80 -0.617
CGAAAGGUCAAAUUAACAGTT against Serpinb5 1.23
GCCGUAGAUUUCCUUGAGUTT against Isca1 -0.0435
GGACAUGAACCUCUUCAAATT against Fads2 0.632
GGUGUCUCUGAAGAUUGAATT against Cdc6 0.345
GGUGAUGCCACUAGUGAAGTT against Scx -0.123
CGAUUAGUCUCUCAUUAUUTT against Ipo11 -1.12
GAUCCUGCAUCUUUAGUGUTT against Ascl1 -0.0831
CCCUCAACCAUUGUUCGAGTT against Rasal1 -0.328
GCCUAUCUUGUCACCACUGTT against Tagln2 -0.276
GCAAAUUCUCGGUGUCAAATT against Ezh2 -1.04
CGUGACUAUUCUGAUAAGUTT against Arl15 0.134
GGGAUCAAGUUAAAUAGACTT against Snhg16 -0.184
GCCAUAUAAGAUUCUUGUGTT against Pi4kb -0.63
CGAUAAACUGGAUACCACUTT against Sntn 0.437
GGGAUUUCGAGAGACUAGCTT against Dock9 -0.487
GGCUUAUGUUUGCUUUGUUTT against Piwil1 0.0916
CGAGUGUUGAAUAUUGUGATT against Gpr65 0.158
CCUCUCUUUAACAGGUCACTT against 1700034H15Rik 1.35
CCUUACCCAGCAAUAAAAATT against Thegl 0.379
CCAAUUACCUGAAUAAAGCTT against Epb41l5 1.19
CCUUCUACCUCACCUUACGTT against Tmem186 -1.23
GGAUCAAAUUACAGAUCUUTT against Eef1e1 1.81
GGCGAUCUUUGGAAUUAGATT against Ing3 0.209
GGUUAAUGAGCUCUGUAAATT against Pknox1 -0.508
GGCUGUGAAUCUGAAGAGCTT against Chrna6 0.241
CCAUAGACUAUUAUCCUUATT against Uhrf1bp1l -0.282
GGUUGUACCUACAACAGAUTT against Tiprl -0.773
GGUGAUAAAGCCAAGCAAATT against Vps4b -0.48
GUACCUGAACUCAACUGAGTT against Ffar2 -0.0572
GGCAAAGAUUCCAAAAGAGTT against Bsdc1 -1.59
GGAGAAAGCCAAAUUUAACTT against Slc17a6 0.103
GCGGGUUUAUUGUCUAGAATT against Mfn2 0.669
GCUCAAUAGCUCAAAGUUUTT against Chsy3 -0.197
GGCUUUUUUGCCAUUGCUATT against Wnt9b 0.19
GCCCAUGUUAGAGGUUUUGTT against Rsph3a 0.838
GGCUGAGUUAUUUGUGACATT against Syt13 -1.41
CCUCCUUACAAGUUGAAGCTT against Tmem59l -0.142
GCACUAAGUCCCAUGUGUCTT against Trim11 -1.01
GGAGCUUAGACAAAAAGCCTT against Spty2d1 -1.04
GGGCCACUUUCCAAUUCAATT against Tectb 0.817
GCCGUCUUGUGUGUAUCAATT against Olfr1342 -0.186
GGUAGACUGUGAAAAUGACTT against Ldlr -0.6
GGUUCAACUUCACACUGAGTT against Mettl22 1.08
GGCUCAAAUACAGGAAAUUTT against Tmem45b 0.498
GCGAGGUGAAAAGCUUCUGTT against Sobp -0.433
CCAAUAAGGCAUAUGUUUUTT against Scarb2 -0.608
GCUACGUUCAGUUCCAUUGTT against Eddm3b -0.321
GGACUUUGUGGAGAAUGUCTT against Cyp1a2 -0.876
GGGAAGUGGGAUUCCUAAGTT against Fam220a 0.218
UGAUAGUCUCCACUAAAUUTT against Gm4884 -0.265
